# From PubChem BioAssay (NCATS)
# Records with an inconclusive call do not appear. A call without a number means that no potency is given here. The source made the active and inactive calls. Calls come from the whole dose curve; as a rule, active = well fitted cell-killing curve with a large enough effect; inconclusive = small, poorly fitted or top-dose-only effect, or effect the other way; inactive = no such curve, though single readings can be large or run the other way.
# Assay: Quantitative High-Throughput drug screen in 47 multiple myeloma cell lines against the NCATS MIPE library collection: KMS28BM_JCRB cell viability assay (AID 1919874); note: nearly all actives have a fitted effect of over 35% in size
# Settings: CellTiter-Glo ATP, 48 h; series mostly up to 45.8 µM
# In short: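 Plated at 500 cells per well, myeloma lines received MIPE 4.0 compounds by pin tool. Following 48 h culture at 37 °C, CellTiter-Glo luminescence gave viability relative to DMSO and media-only controls.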
# Potency is the fitted concentration of half-maximal effect.
row,SMILES,Potency
1,CC(C)(C)OC(=O)N[C@H]1CCCCCC=C[C@@H]2C[C@@]2(C(=O)NS(=O)(=O)C2CC2)NC(=O)[C@@H]2C[C@@H](OC(=O)N3Cc4cccc(F)c4C3)CN2C1=O,inactive
2,Cn1cc(C=C2C(=O)Nc3cccnc32)c2ccccc21,inactive
3,Cc1c(NC(=O)c2ccc(C(C)(C)C)cc2)cccc1-c1cn(C)c(=O)c(Nc2ccc(C(=O)N3CCOCC3)cc2)n1,18.7 µM (active)
4,CCc1ccc(C=C2SC(=S)NC2=O)cc1,inactive
5,O=C(O)c1ccc(-c2cc3cccnc3c(-c3ccc4nonc4c3)n2)cc1,26.4 µM (active)
6,CC[C@H]1OC(=O)[C@H](C)C(=O)[C@H](C)[C@@H](O[C@H]2O[C@H](C)C[C@H](N(C)C)[C@@H]2O)[C@](C)(OC)C[C@@H](C)C(=O)[C@H](C)[C@H]2N(CCCCn3cnc(-c4cccnc4)c3)C(=O)O[C@]12C,inactive
7,O=C(Nc1c(Cl)cncc1Cl)c1ccc(OC(F)F)c(OCC2CC2)c1,inactive
8,NC(=O)NN=Cc1ccc([N+](=O)[O-])o1,inactive
9,CCOc1ccc(Nc2nc(-c3c(C)nc4ccccn34)cs2)cc1,inactive
10,NC(=O)[C@@H](CCC(F)(F)F)N(Cc1ccc(-c2ncon2)cc1F)S(=O)(=O)c1ccc(Cl)cc1,20.9 µM (active)
11,COc1cccc([C@@H](C)NCCCc2ccccc2Cl)c1,inactive
12,O=c1c(O)c(-c2ccc(O)cc2)oc2cc(O)cc(O)c12,4.69 µM (active)
13,N[C@@]1(C(=O)O)CS(=O)(=O)[C@H]2[C@H](C(=O)O)[C@H]21,inactive
14,COc1ccc(-c2nc(N3CCOCC3)c3sc(CN(C)c4ncc(C(=O)NO)cn4)cc3n2)cn1,inactive
15,CCN(CC)CCOc1ccc(C(=C(Cl)c2ccccc2)c2ccccc2)cc1,10.5 µM (active)
16,COc1ccc2c(Oc3ccc(NC(=O)c4c(C)n(CC(C)(C)O)n(-c5ccccc5)c4=O)nc3)ccnc2c1,inactive
17,O=c1cc(-c2ccccc2)oc2cc(O)c(O)c(O)c12,inactive
18,CC(=O)N(C)C1(c2ccccc2)CCN(CCC[C@]2(c3ccc(Cl)c(Cl)c3)CCCN(C(=O)c3ccccc3)C2)CC1,20.9 µM (active)
19,CC(=O)OC1C(C)OC(Oc2c(-c3ccc(O)cc3)oc3cc(O)cc(O)c3c2=O)C(O)C1OC(C)=O (stereo not drawn),inactive
20,O=C1NC(=O)C(=Cc2cccc(C(F)(F)F)c2)S1,inactive
21,O=C(O)c1ccc(-c2c[nH]c3ncc(-c4ccccc4)cc23)cc1C1CCCC1,inactive
22,O=C(NCc1ccncc1)C12C[C@H]3C[C@@H](C1)CC(c1ccc(Cl)cc1)(C3)C2,18.7 µM (active)
23,CCS(=O)(=O)N1CC(CC#N)(n2cc(-c3ncnc4[nH]ccc34)cn2)C1,23.5 µM (active)
